Source: PubChem (several laboratories)
This is a sample that favours compounds with a hit; in the whole collection about 1.6% have one here.
Redox H2O2 prof: compounds producing H2O2 with reducing agent – biochemical, NIH compound library profiling, artefact control for MLSCN library redox annotation, primary screen; DTT-dependent redox cycling H2O2, phenol red/HRP absorbance; 100% = 100 µM peroxide control, 0% = buffer; activation, % at 10 µM; actives 0.03% (n = 200,000);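 active = activation of at least 50% relative to the plate's high and low controls in the primary single-dose screen; inactive = activation below 50%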;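 also: compound incubated with DTT at 0.8 mM final as the reducing agent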
p97 inhibitor: blocks human p97 ATPase activity; recombinant p97 ATPase, Kinase-Glo ATP luminescence, 3 h; inhibition, % at 8 µM; actives 0.42% (n = 220,000); in the data active = inhibition above about 15%;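 also: 0% = DMSO vehicle and 100% = wells lacking enzyme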
Hsp70 act: switches on Hsp70 transcription; activation, % at 10 µM; HeLa Hsp70 promoter luciferase reporter, luminescence; scaled: vehicle 0, proteasome-inhibitor control 100%; actives 0.04% (n = 200,000);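 active = activation above the mean across all tested compounds plus 3 SD, cutoff set per campaign, cut at about 5.5% in these data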;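 also: 100% = MG132 at 30 µM as the positive control and 0% = DMSO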
Wee1 stabilizer: inhibitors of human Wee1 degradation; HeLa Luc-Wee1K328M stability, luciferase luminescence; 100% = proteasome inhibitor MG132 effect; reporter increase, % at 5 µM; P30291; actives 1.2% (n = 220,000);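 active = activation above the mean of all tested compounds plus 3 SD, set per screening run, cut at about 8.8% in these data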;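 also: cells exposed to compound for 20 h before luminescence read; 0% = DMSO alone and 100% = MG132 at 30 µM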
HSV augment: HSV replication enhancement; HSV replication augmentation in cells, fold increase; maximum fold increase; actives 0.005% (n = 220,000); in the data active = maximum fold increase above about 1.5; tested in PC3 cells
Numbers without * were called inactive; i = inactive; . = no result shown.

SMILES	Redox H2O2 prof	p97 inhibitor	Hsp70 act	Wee1 stabilizer	HSV augment
CC(=O)c1ccc(NC(=O)c2noc3c2CCC3)cc1	-1	-4	0	10*	i
COC(=O)N/N=C(/c1ccccc1)C1CCCCC1	0	4	0	-1	i
Cc1cccc(C(CC(=O)NCc2ccco2)c2ccccc2)c1O (configuration not stated)	0	2	0	-2	i
CN=C(NC(=O)Nc1c(C)cccc1C)NC(=O)Nc1c(C)cccc1C	0	6	0	-2	i
CCOC(=O)c1c(C)c(C(=O)NCc2ccccc2OC)c(C)n1C	-2	-2	0	3	i
COC(=O)c1cc(C(=O)Nc2ccc(Cl)cn2)cc([N+](=O)[O-])c1	-1	1	0	9.0*	i
COc1ccccc1C(=O)Nc1cc(Cl)ccc1O	-3	15*	0	5	i
O=C(/C=C/c1ccccc1Cl)Nc1ccccc1	.	4	.	9.3*	i
Cc1cc(N/N=C/c2ccc(O)c(C)c2O)nc(-c2ccccc2O)n1	0	6	0	-1	i
O=C(CN1C(=O)c2ccccc2C1=O)Nc1ccc(Cl)cn1	-1	3	0	10*	i
Cc1ccc(NC(=O)COC(=O)C2=COCCO2)c([N+](=O)[O-])c1	-2	1	0	9.3*	i
O=C(NC1=NCCS1)c1cccc(OC(F)F)c1	0	7	0	11*	i
COc1cc(OC)cc(C(=O)NC2=NCCS2)c1	0	2	0	-3	i
Nc1nnc(-c2ccco2)s1	-6	-5	0	-2	i
Nc1c(N2CCOCC2)cc(Cl)c2nonc12	0	2	0	-2	i
CCC(C)NC(=O)CSc1nc2scc(-c3ccccc3)c2c(=O)[nH]1 (configuration not stated)	-1	4	0	2	i
CN(C)CCC[C@@]1(c2ccc(F)cc2)OCc2cc(C#N)ccc21	.	.	.	.	i
NS(=O)(=O)c1cc2c(cc1C(F)(F)F)NC(Cc1ccccc1)NS2(=O)=O (configuration not stated)	0	3	0	10*	i
O=C1NC(c2ccc3c(c2)OCO3)Nc2ccccc21 (configuration not stated)	0	4	0	11*	i
O=C(CSc1nnnn1C1CCCCC1)NCc1cccs1	0	1	0	11*	i
COc1ccc([C@H]2CC(=O)c3c(O)cc(O)cc3O2)cc1O	.	6	.	-2	i
CCOC(=O)CCCNC(=O)COC(=O)c1cc(C)cc(C)c1	-4	-2	0	-2	i
CCCCNC(=O)Nc1ccccc1Br	0	3	0	-2	i
CN1C(=O)CSc2ccc(NC(=O)N3CCN(c4ccccc4)CC3)cc21	0	4	1	4	i
CNCC(O)CN(c1ccccc1)c1ccccc1 (configuration not stated)	-1	-3	0	9.7*	i
O=C1C=C(NNC(=O)c2ccncc2)CC(c2ccccc2)C1 (configuration not stated)	-2	-2	0	-1	i
O=C(NN=C1CCCCC1)c1ccccc1OCc1ccc(F)cc1	0	-3	0	2	i
CCOC(=O)N1CCC(NC(=O)CCC(=O)N2CCOc3ccc(C)cc32)CC1	0	-3	0	10*	i
